According to PubChem BioAssay (EPA / NIEHS):
Values joined by “and” are separate entries in the source; they are usually repeats but may differ in a detail not shown here. Equal entries are not always repeated. More than one record can exist for a structure, and the calls need not agree. Active and inactive are the calls of the source. Rule for the calls: active = hit-call score of the fitted dose curve at least 0.9, where 1 is the maximum; inactive = score below 0.9.

Assay: CCTE_Shafer_MEA_acute_spike_number: CCTE's Neural Acute Assay for Total Number of Spikes, Shafer Lab (AID 2284008);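 for AC50: curve fitted for decrease in spike count so AC50 reflects inhibitors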
Method: CCTE_Shafer_MEA_acute assay is conducted using Axion Biosystems 48 well microelectrode array (MEA) plates and Maestro recording system. Each well of the MEA plate contains a grid of 16 microelectrodes embedded in the culture surface. Electrically active cells, such as neurons, can be cultured over the electrodes, and electrical activity in these cells can be recorded extracellularly. The spontaneous firing of neurons is captured from each electrode on a microsecond timescale providing both temporally and spatially precise data. […] The CCTE_Shafer_MEA_acute assay uses primary cultures of rat cortical neurons. As these cultures mature over time, neural networks develop functional activity and form cohesive networks in which electrical activity can be highly coordinated. Baseline 40-minute recordings are made on days post-plating 13 or 15, followed by a secondary 40-minute recording after chemical exposure.CCTE_Shafer_MEA_acute_spike_number is a component of the CCTE_Shafer_MEA_acute assay. It measures the total number of spikes (action potential firings) in a 40-minute recording in a microelectrode array (MEA) using Axion Biosystems Maestro 768 channel amplifier with the AxIS adaptive spike detector. The recordings before and after chemical treatment are used to calculate a percent change in the spike number in each well. Data from the assay component CCTE_Shafer_MEA_acute_spike_number was analyzed into 1 assay endpoint. This assay endpoint, CCTE_Shafer_MEA_acute_spike_number, was analyzed in the negative analysis fitting direction relative to DMSO as the negative control and baseline of activity. Using a type of functional reporter, gain or loss-of-signal activity can be used to understand electrical activity.
Spontaneous activity in the cortical cultures was recorded using an Axion Biosystems Maestro 768 channel amplifier and Axion Integrated Studios (AxIS) v1.8 (or later) software. The amplifier recorded from all channels simultaneously (gain = 1200 x; sampling rate = 12.5 kHz/channel): raw signals were filtered with a Butterworth band-pass filter (300-5000 Hz), which filters out slower local field potentials leaving only fast potentials, i.e., "spikes", arising from extracellular currents associated with action potentials (Pine 2006; Wheeler and Nam 2011). On-line spike detection of filtered signals was conducted with the AxIS adaptive spike detector, using a threshold of 8x the root mean squared (rms) noise on each channel. Any electrodes with rms noise levels greater than 5 uV were grounded (e.g., no data were recorded). Once grounded, an electrode was grounded for the duration of the experiment. All recordings were conducted at 37 C. Wells were deemed usable if on the day of the exposure >/= 10 electrodes were active (defined as >/= 5 spikes/min). On DIV 13 or 15, a minimum of three wells from one cortical culture preparation were treated with each compound (0.03-40 uM). Prior to recording baseline activity, each mwMEA plate was placed in the Maestro at 37 C and allowed to sit for 20 min while firing rates stabilized. Baseline activity (40 min) was recorded before the addition of each compound. An additional 40 min of spontaneous activity was recorded in the presence of each compound. Changes in network parameters relative to baseline were assessed following compound treatment.

Structure (SMILES) | outcome | AC50
N#CSCSC#N | inactive | 
CC(COc1ccc(Oc2ccccc2)cc1)Oc1ccccn1 (stereo not given) |  | 20 µM (active)
CC(=NC#N)N(C)Cc1ccc(Cl)nc1 | inactive | 
C#CCC1=C(C)C(OC(=O)C2C(C=C(C)C)C2(C)C)CC1=O (stereo not given) |  | 27.4 µM (active)
CN(C)[C@@H]1C(=O)C(C(N)=O)=C(O)[C@@]2(O)C(=O)C3=C(O)c4c(O)cccc4[C@@](C)(O)[C@H]3[C@H](O)[C@@H]12 | inactive | 
COc1cc(OC)nc(Sc2cccc(Cl)c2C(=O)O)n1 | inactive | 
C[N+]1(C)CCCCC1 | inactive | 
CSC1=N[C@@](C)(c2ccccc2)C(=O)N1Nc1ccccc1 | inactive | 5.8 µM (active)
CCOP(=O)(NC(C)C)Oc1ccc(SC)c(C)c1 (stereo not given) |  | 10.2 µM (active)
COP(=O)(NC(C)=O)SC (stereo not given) | inactive | 
CC1=NNC(=O)N(/N=C/c2cccnc2)C1 | inactive | 
CNC(=O)ON=C(SC)C(=O)N(C)C | inactive | 
C=C(C)[C@H]1Cc2c(ccc3c2O[C@@H]2COc4cc(OC)c(OC)cc4[C@@H]2C3=O)O1 |  | 2.81 µM (active)
CC(C)=CC1C(C(=O)OCN2C(=O)C3=C(CCCC3)C2=O)C1(C)C (stereo not given) | inactive | 
Nc1c(Cl)cc([N+](=O)[O-])cc1Cl | inactive | 
COP(=O)(OC)C(O)C(Cl)(Cl)Cl (stereo not given) | inactive | 
FC(F)C(F)(F)OCC(Cn1cncn1)c1ccc(Cl)cc1Cl (stereo not given) |  | 5.94 µM (active)

Structure (SMILES) | outcome | AC50
CON=C(C(=O)OC)c1ccccc1CON=C(C)c1cccc(C(F)(F)F)c1 |  | 0.183 µM (active)
C[Si](Cn1cncn1)(c1ccc(F)cc1)c1ccc(F)cc1 |  | 4.69 µM (active)
CCc1cccc(C)c1N(C(=O)CCl)C(C)COC (stereo not given) |  | 27 µM (active)
CCOP(=S)(OCC)Oc1ccc2c(C)c(Cl)c(=O)oc2c1 |  | 1.85 µM (active)
CCOP(=S)(OCC)SCCSCC | inactive | 
CCOP(=S)(Oc1cnc(C(C)(C)C)nc1)OC(C)C (stereo not given) |  | 15.6 µM (active)
CN1COCN(Cc2cnc(Cl)s2)C1=N[N+](=O)[O-] | inactive | 
O=[N+]([O-])c1cc(C(F)(F)F)c(Cl)c([N+](=O)[O-])c1Nc1ncc(C(F)(F)F)cc1Cl |  | 0.351 µM (active)
Cc1ccn2nc(S(=O)(=O)Nc3c(F)cccc3F)nc2n1 | inactive | 
CCOC(=O)CC(SP(=O)(OC)OC)C(=O)OCC (stereo not given) | inactive | 
CCc1cnc(C2=NC(C)(C(C)C)C(=O)N2)c(C(=O)O)c1 (stereo not given) | inactive | 
CC(C)N(C(=O)SCC(Cl)=C(Cl)Cl)C(C)C |  | 8.85 µM (active) and 5.81 µM (active)
O=C(O)c1cc(Oc2ccc(C(F)(F)F)cc2Cl)ccc1[N+](=O)[O-] | inactive | 
CCCOCC(=Nc1ccc(Cl)cc1C(F)(F)F)n1ccnc1 |  | 0.568 µM (active)
CN(C)NC(=O)CCC(=O)O | inactive | 
CC[C@H](C)[C@H]1O[C@]2(C=C[C@@H]1C)C[C@@H]1C[C@@H](C/C=C(\C)[C@@H](O[C@H]3C[C@H](OC)[C@@H](O[C@H]4C[C@H](OC)[C@@H](NC)[C@H](C)O4)[C@H](C)O3)[C@@H](C)/C=C/C=C3\CO[C@@H]4[C@H](O)C(C)=C[C@@H](C(=O)O1)[C@]34O)O2 |  | 4.95 nM (active) and 26.8 nM (active)
CC(C)[C@H](C(=O)O[C@H](C#N)c1cccc(Oc2ccccc2)c1)c1ccc(Cl)cc1 | inactive | 
